What was measured:
Test in all cases: DAPPL (digital affinity profiling via proximity ligation, sequencing); 10 mM Tris-HCl pH 7.5, 50 mM NaCl, 1 mM DTT, 4% glycerol, room temperature, 30 min; GST-TFs on glutathione beads, 16-mer random dsDNA library, 0.1% formaldehyde crosslink after washing; high values mean tight binding
FLI1 = molecular target: T1, FLI1 (Homo sapiens, UniProt Q01543 1-452); conditions: protein: recombinant; tags: N-terminal GST; dsDNA, one strand shown
T1 sequence: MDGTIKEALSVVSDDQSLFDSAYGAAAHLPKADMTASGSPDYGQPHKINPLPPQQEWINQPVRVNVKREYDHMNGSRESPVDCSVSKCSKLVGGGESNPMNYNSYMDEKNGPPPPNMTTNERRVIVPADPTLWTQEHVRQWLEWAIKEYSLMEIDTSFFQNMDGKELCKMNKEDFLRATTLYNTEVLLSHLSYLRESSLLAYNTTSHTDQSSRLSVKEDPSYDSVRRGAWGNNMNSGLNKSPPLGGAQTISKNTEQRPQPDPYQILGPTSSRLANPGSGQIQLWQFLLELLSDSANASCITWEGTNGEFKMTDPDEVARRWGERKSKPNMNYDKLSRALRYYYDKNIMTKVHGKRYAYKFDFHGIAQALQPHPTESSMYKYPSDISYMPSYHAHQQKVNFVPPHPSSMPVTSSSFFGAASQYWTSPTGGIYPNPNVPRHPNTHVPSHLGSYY
Outline: (§1)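 Pools of DNA-barcoded human transcription factors, expressed in yeast as GST fusions on glutathione beads and combined with a tag-only sample, were incubated with 200 nmole of a 16-mer random double-stranded DNA library. Incubation took 30 min at room temperature in Tris/NaCl/DTT/glycerol buffer and was followed by washing, 0.1% formaldehyde crosslinking, proximity ligation (BsaI/T4 ligase, 1 h, 37 °C), PCR amplification and sequencing on an Illumina NextSeq500. Binding signal is the ratio of a hexamer's read frequency for a factor to its frequency for the tag-only sample.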

ELK1 = molecular target: T2, ELK1 (Homo sapiens, UniProt P19419 1-428); conditions: protein: recombinant; tags: N-terminal GST; dsDNA, one strand shown
T2 sequence: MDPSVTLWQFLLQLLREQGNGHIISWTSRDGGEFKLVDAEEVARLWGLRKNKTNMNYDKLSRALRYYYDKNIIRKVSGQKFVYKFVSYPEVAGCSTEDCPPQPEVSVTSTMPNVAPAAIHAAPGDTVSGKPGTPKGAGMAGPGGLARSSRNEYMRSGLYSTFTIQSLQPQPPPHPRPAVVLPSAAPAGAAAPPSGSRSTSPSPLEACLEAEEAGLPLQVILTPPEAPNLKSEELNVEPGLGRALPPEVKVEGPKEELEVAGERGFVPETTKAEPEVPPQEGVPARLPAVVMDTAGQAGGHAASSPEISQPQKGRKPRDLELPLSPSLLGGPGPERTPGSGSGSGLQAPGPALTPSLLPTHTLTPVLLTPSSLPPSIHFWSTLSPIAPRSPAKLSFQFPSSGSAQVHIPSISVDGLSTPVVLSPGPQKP
Outline: as §1

GABPA = molecular target: T3, GABPA (Homo sapiens, UniProt Q06546 1-454); conditions: protein: recombinant; tags: N-terminal GST; dsDNA, one strand shown
T3 sequence: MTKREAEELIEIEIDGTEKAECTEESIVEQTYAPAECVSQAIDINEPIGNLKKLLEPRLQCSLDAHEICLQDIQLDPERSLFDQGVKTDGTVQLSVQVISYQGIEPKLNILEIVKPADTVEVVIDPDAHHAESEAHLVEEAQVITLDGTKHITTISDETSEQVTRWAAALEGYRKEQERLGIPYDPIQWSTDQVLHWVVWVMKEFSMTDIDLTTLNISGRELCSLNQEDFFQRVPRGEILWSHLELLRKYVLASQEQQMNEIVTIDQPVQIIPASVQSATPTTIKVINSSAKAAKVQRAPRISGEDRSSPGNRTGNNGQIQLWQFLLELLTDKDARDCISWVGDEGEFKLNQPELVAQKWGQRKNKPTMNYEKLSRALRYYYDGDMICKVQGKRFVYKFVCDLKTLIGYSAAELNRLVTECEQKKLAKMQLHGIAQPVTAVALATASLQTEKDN
Outline: as §1

ERG = molecular target: T4, ERG (Homo sapiens, UniProt P11308 1-479); conditions: protein: recombinant; tags: N-terminal GST; dsDNA, one strand shown
T4 sequence: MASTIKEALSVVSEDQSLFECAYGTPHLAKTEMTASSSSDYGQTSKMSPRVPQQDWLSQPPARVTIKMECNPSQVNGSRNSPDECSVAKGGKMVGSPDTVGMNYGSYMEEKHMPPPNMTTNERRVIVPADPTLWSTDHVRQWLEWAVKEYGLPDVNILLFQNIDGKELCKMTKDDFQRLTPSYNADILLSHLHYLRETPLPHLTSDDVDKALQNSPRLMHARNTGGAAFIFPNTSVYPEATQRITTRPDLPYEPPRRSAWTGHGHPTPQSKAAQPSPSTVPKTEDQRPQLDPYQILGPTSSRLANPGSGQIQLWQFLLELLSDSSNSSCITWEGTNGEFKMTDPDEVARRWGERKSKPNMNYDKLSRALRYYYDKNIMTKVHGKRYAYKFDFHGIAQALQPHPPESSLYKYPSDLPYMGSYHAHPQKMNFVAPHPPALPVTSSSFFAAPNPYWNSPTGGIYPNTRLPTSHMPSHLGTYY
Outline: as §1

ELF1 = ELF1 (Homo sapiens, UniProt P32519 1-619); conditions: protein: recombinant; tags: N-terminal GST; dsDNA, one strand shown
ELF1, sequence (P32519 whole entry): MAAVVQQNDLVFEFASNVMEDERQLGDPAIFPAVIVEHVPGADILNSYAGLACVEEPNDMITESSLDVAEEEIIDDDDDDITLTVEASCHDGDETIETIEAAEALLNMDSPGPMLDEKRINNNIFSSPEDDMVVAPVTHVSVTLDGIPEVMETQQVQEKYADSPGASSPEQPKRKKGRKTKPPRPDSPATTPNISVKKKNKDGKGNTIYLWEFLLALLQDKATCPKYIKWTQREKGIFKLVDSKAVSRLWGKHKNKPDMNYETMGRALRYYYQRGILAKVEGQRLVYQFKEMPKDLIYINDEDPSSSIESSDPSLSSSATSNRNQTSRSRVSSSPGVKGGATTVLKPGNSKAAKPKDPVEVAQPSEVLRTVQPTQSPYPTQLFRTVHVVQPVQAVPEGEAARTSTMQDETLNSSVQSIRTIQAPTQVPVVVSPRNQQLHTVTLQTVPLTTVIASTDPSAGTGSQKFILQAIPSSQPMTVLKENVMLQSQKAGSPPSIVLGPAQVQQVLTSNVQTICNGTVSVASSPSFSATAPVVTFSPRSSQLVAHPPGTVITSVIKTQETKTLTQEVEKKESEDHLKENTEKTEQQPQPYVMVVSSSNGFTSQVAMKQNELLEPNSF
Outline: as §1

EHF = molecular target: T5, EHF (Homo sapiens, UniProt Q9NZC4 1-300); conditions: protein: recombinant; tags: N-terminal GST; dsDNA, one strand shown
T5 sequence: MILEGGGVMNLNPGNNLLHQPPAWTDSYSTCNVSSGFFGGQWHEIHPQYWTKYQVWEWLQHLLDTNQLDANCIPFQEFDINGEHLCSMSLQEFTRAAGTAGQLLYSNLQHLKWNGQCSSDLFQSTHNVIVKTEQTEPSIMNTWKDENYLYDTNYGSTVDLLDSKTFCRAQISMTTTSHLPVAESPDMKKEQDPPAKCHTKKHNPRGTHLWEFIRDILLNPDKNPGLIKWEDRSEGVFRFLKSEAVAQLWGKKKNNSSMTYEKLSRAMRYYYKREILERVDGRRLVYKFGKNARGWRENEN
Outline: as §1

SPIB = SPIB (Homo sapiens, UniProt Q01892 1-262); conditions: protein: recombinant; tags: N-terminal GST; dsDNA, one strand shown
SPIB, sequence (Q01892 whole entry): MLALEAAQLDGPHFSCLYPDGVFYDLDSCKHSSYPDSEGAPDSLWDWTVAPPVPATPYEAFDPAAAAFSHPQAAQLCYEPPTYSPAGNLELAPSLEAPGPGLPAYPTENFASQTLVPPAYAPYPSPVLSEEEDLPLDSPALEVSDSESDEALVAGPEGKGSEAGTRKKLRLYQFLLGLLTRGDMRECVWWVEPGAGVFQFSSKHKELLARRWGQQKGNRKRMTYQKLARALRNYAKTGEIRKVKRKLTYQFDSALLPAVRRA
Outline: as §1

ELK3 = molecular target: T6, ELK3 (Homo sapiens, UniProt P41970 1-407); conditions: protein: recombinant; tags: N-terminal GST; dsDNA, one strand shown
T6 sequence: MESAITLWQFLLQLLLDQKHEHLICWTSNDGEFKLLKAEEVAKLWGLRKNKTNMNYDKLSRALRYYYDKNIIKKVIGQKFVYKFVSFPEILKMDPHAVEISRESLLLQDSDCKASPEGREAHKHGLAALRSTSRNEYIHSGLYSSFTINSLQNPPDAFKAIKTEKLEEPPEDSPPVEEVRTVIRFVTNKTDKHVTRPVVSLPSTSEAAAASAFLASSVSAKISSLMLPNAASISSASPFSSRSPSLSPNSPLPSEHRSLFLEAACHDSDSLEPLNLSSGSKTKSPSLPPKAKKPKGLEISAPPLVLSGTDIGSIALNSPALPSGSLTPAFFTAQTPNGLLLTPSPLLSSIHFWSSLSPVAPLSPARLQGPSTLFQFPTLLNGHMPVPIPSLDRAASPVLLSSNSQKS
Outline: as §1

FEV = molecular target: T7, FEV (Homo sapiens, UniProt Q99581 1-238); conditions: protein: recombinant; tags: N-terminal GST; dsDNA, one strand shown
T7 sequence: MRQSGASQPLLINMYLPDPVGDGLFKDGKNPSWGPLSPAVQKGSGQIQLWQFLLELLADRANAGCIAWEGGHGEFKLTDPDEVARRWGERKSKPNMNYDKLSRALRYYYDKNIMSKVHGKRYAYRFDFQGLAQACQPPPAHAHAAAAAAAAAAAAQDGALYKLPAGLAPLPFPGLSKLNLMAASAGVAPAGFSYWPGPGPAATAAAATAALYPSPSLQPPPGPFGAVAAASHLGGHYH
Outline: as §1

ETV5 = ETV5 (Homo sapiens, UniProt P41161 1-510); conditions: protein: recombinant; tags: N-terminal GST; dsDNA, one strand shown
ETV5, sequence (P41161 whole entry): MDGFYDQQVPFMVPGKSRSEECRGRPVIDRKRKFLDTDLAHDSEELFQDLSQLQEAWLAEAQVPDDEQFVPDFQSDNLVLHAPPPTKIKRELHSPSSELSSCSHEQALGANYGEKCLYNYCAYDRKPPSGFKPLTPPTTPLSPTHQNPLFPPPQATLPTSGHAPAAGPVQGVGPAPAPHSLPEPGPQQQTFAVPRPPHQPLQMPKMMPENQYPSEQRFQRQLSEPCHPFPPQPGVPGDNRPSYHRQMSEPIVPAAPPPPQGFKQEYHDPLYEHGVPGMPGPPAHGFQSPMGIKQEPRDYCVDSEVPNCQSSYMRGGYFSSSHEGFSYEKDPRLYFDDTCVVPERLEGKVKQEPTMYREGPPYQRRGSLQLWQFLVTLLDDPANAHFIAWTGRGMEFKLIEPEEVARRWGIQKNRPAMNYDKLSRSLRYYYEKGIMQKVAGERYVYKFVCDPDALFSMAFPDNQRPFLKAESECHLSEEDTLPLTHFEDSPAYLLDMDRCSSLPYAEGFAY
Outline: as §1

HSF1 = HSF1 (Homo sapiens, UniProt Q00613 1-529); conditions: protein: recombinant; tags: N-terminal GST; chain copies: 3; dsDNA, one strand shown
HSF1, sequence (Q00613 whole entry): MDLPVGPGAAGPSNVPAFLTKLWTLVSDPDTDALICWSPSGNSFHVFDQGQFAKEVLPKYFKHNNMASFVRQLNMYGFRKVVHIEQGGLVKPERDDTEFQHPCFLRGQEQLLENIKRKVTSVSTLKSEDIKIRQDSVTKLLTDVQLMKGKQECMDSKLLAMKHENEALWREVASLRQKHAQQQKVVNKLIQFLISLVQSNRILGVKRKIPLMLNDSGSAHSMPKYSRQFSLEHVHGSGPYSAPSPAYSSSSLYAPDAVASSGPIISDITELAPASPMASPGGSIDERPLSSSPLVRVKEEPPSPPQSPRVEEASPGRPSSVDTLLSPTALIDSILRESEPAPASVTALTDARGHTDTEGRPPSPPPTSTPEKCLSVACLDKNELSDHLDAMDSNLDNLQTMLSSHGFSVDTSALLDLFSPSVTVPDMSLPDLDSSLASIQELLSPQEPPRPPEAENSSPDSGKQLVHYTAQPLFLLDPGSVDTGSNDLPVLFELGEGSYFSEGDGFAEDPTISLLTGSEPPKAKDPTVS
Outline: as §1

SPIC = molecular target: T8, SPIC (Homo sapiens, UniProt Q8N5J4 1-248); conditions: protein: recombinant; tags: N-terminal GST; dsDNA, one strand shown
T8 sequence: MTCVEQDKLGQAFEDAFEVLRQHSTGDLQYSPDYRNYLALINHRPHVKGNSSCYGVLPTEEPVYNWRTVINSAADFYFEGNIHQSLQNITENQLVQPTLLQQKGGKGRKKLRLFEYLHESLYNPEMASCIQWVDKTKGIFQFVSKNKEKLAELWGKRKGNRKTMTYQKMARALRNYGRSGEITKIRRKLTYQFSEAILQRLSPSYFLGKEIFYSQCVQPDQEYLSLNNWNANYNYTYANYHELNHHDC
Outline: as §1

ELF4 = ELF4 (Homo sapiens, UniProt Q99607 1-663); conditions: protein: recombinant; tags: N-terminal GST; dsDNA, one strand shown
ELF4, sequence (Q99607 whole entry): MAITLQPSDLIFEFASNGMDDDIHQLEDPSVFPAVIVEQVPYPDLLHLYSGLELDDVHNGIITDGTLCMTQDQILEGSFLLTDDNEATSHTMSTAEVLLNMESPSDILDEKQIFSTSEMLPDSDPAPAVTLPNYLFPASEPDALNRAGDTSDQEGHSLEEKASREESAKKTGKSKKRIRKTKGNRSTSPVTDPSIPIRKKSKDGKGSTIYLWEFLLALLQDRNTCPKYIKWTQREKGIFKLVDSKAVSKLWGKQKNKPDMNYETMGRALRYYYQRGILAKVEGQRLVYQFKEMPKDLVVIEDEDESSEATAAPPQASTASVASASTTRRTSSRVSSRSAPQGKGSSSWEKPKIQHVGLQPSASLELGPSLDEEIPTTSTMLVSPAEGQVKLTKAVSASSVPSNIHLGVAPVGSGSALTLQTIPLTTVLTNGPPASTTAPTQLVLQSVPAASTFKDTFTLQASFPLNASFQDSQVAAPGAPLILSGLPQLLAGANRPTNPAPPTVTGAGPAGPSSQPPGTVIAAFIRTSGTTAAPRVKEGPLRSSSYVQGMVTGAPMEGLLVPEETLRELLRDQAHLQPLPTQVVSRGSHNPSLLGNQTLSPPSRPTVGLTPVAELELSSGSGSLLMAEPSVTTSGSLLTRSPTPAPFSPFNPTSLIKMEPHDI
Outline: as §1

ELK4 = molecular target: T9, ELK4 (Homo sapiens, UniProt P28324-2 1-405); conditions: protein: recombinant; tags: N-terminal GST; dsDNA, one strand shown
T9 sequence: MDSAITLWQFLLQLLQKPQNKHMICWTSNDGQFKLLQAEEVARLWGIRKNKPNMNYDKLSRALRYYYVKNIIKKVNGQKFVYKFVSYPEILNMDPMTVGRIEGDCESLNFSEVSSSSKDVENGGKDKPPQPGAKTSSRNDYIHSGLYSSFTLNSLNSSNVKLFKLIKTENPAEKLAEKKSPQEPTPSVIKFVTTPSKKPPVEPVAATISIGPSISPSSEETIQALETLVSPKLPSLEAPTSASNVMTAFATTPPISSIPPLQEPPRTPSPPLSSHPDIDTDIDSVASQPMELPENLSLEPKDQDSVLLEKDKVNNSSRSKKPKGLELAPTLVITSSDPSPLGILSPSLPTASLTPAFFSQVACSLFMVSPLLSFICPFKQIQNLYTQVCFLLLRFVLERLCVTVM
Outline: as §1

ETV2 = molecular target: T10, ETV2 (Homo sapiens, UniProt O00321 1-342); conditions: protein: recombinant; tags: N-terminal GST; dsDNA, one strand shown
T10 sequence: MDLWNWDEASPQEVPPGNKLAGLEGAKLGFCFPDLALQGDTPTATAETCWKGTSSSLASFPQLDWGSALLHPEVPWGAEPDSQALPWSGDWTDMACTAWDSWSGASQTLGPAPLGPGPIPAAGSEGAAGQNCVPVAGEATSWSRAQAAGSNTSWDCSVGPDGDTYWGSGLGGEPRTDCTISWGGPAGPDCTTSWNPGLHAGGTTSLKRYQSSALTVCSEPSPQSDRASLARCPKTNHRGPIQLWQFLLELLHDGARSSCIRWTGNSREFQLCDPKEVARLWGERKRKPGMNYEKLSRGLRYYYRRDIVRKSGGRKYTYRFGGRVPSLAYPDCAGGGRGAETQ
Outline: as §1

ELF3 = molecular target: T11, ELF3 (Homo sapiens, UniProt P78545 1-371); conditions: protein: recombinant; tags: N-terminal GST; dsDNA, one strand shown
T11 sequence: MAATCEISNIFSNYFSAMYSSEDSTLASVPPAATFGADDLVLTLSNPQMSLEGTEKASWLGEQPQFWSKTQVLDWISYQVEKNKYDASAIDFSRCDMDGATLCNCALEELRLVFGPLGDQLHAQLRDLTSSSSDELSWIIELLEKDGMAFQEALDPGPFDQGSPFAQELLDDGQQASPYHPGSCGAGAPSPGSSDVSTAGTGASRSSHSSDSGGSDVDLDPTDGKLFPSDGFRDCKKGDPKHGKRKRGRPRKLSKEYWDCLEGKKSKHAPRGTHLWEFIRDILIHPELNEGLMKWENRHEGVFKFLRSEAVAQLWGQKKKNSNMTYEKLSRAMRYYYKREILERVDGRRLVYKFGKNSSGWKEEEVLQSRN
Outline: as §1

CRX = CRX (Homo sapiens, UniProt O43186 1-299); conditions: protein: recombinant; tags: N-terminal GST; dsDNA, one strand shown
CRX, sequence (O43186 whole entry): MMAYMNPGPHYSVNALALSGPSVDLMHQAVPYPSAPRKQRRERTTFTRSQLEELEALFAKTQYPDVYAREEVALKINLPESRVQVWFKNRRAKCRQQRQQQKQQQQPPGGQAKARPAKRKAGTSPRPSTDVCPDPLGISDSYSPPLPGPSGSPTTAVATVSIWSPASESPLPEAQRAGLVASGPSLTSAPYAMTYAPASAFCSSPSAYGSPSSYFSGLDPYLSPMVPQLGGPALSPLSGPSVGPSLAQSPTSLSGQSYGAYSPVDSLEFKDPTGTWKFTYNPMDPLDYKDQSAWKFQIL
Outline: as §1

ETV1 = ETV1 (Homo sapiens, UniProt P50549 1-477); conditions: protein: recombinant; tags: N-terminal GST; dsDNA, one strand shown
ETV1, sequence (P50549 whole entry): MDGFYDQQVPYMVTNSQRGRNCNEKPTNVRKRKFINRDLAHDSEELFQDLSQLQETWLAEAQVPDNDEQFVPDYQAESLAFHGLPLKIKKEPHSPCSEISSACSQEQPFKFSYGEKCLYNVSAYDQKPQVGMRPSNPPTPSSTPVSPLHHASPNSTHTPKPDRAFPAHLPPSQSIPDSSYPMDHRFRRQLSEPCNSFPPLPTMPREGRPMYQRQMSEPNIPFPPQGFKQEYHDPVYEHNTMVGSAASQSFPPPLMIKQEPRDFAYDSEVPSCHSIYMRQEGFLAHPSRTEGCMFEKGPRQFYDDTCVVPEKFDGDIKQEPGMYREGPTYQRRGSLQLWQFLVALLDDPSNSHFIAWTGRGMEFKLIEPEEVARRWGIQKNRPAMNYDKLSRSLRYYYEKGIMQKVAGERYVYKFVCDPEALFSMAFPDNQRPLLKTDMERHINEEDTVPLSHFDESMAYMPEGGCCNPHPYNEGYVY
Outline: as §1

CGAGCA
binding signal (FLI1): 1.17 fold enrichment (6-mer frequency, TF over GST control) | binding signal (ELK1): 1.18 fold enrichment (6-mer frequency, TF over GST control) | binding signal (GABPA): 1.18 fold enrichment (6-mer frequency, TF over GST control) | binding signal (ERG): 1.13 fold enrichment (6-mer frequency, TF over GST control) | binding signal (ELF1): 1.14 fold enrichment (6-mer frequency, TF over GST control) | binding signal (EHF): 1.05 fold enrichment (6-mer frequency, TF over GST control) | binding signal (SPIB): 1.16 fold enrichment (6-mer frequency, TF over GST control) | binding signal (ELK3): 1.14 fold enrichment (6-mer frequency, TF over GST control) | binding signal (FEV): 1.16 fold enrichment (6-mer frequency, TF over GST control) | binding signal (ETV5): 1.1 fold enrichment (6-mer frequency, TF over GST control) | binding signal (HSF1): 1.38 fold enrichment (6-mer frequency, TF over GST control) | binding signal (SPIC): 1.1 fold enrichment (6-mer frequency, TF over GST control) | binding signal (ELF4): 1.13 fold enrichment (6-mer frequency, TF over GST control) | binding signal (ELK4): 1.17 fold enrichment (6-mer frequency, TF over GST control) | binding signal (ETV2): 1.34 fold enrichment (6-mer frequency, TF over GST control) | binding signal (ELF3): 1.29 fold enrichment (6-mer frequency, TF over GST control) | binding signal (CRX): 1.04 fold enrichment (6-mer frequency, TF over GST control) | binding signal (ETV1): 1.11 fold enrichment (6-mer frequency, TF over GST control)

From publication PMC7862700, “An all-to-all approach to the identification of sequence-specific readers for epigenetic DNA modifications on cytosine”
